Screening data (PubChem)
This is one part of a sample in which hits are shown more often than they occur.
mcGAS RapidFire – inhibitors of mouse cGAS | Q8C6L5 | recombinant mouse cGAS, cGAMP by RapidFire MS | inhibition, % at 12.5 µM | 0.18% of 130,000 active | AID 1259397;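 active = inhibition of cGAS enzyme activity at or above 60%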;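 also: enzyme stimulated by 45 bp dsDNA with ATP and GTP substrates; cGAMP share of summed cGAMP plus half ATP and half GTP signals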
An asterisk follows results filed as active.

SMILES | mcGAS RapidFire
Cc1nn(CC(C)C)c(C)c1CC(=O)Nc1ccc(C#N)c(Cl)c1 | -4
CC(C)(C)C(=O)NC1CCSC1=O (stereo not given) | 76*
O=c1c2ccccc2nc(Cc2ccccc2)n1-c1cccc(O)c1 | -4
CN(C)NC(=O)CCC(C)([N+](=O)[O-])[N+](=O)[O-] | -7
Cc1ccccc1Cn1cccc(C(=O)Nc2nccs2)c1=O | -6
CCOc1ccccc1-n1c(C(C)NCCOC)nc2ccccc2c1=O (stereo not given) | -4
CCC(C)(C)C(=O)NC1CCSC1=O (stereo not given) | 6
CC(=O)c1ccc(N2C[C@H](c3ccccc3)[C@@H]3[C@H]2C2CCN3CC2)nc1 | -22
C1=NC2(CCNCC2)SC1Cc1ccccc1 (stereo not given) | -4
Oc1c(Cl)c(Cl)c(Cl)c(Cl)c1Cl | 98*
Oc1cc(Cl)ccc1Oc1ccc(Cl)cc1Cl | -18
CCc1csc(N2CCN(C(C)C)CC2)n1 | -6
O=C(NC1CN2CCC1CC2)c1cc(Br)cc2[nH]cnc12 (stereo not given) | -8
O=C(Nc1ccc2c(c1)OCCO2)OCC(F)(F)F | -5
